High-throughput results as filed in PubChem.
In the library only some 3.9% were active in any assay of this set; here they are far more common.
HSF1 inhib: HSF1 inhibition; NIH3T3-HGL HSE-luciferase, MG132-induced, luminescence 8 h; stronger effect = lower value; activity change, negative = inhibition, % at 7.5 µM (by protocol); 0.77% of 300,000 active; AID 2098;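 active = more than half of replicate wells show activity change below -50%, luminescence cut by over half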;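 also: luciferase reports HSF-1 transcriptional activity via heat shock element; 0% = median of DMSO wells and -100% = zero luminescence signal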
esBAF inh: blocks esBAF chromatin remodeling in mouse ES cells; Bmi1-luciferase knock-in reporter, 24 h; 100% = twice the neutral-well signal; reporter increase, % at 12.5 µM; AID 602393; 2% of 350,000 active; in the data active = activation above about 40%;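 also: 0% = median of the plate's neutral control wells and 100% = double that signal; a rise in the Bmi1 reporter signal indicates esBAF inhibition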
MITF act: MITF TRPM1 promoter activation in melanoma cells | AID 588334 | 0.75% of 300,000 active | SK-MEL-5 TRPM1-promoter luciferase, 24 h; % of positive control, neutral wells = 0 | activation, % at 12.5 µM;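 active = mean activation of at least 80% with every replicate also reaching 80%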;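 also: 0% = neutral control wells and 100% = parthenolide positive control wells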
HSF-1 act: increases HSF-1 driven luciferase reporter signal. NIH3T3-HGL HSF-1 luciferase reporter, MG132, 8 h; 100% = twice DMSO control signal. activation, % at 9 µM. 1.7% of 300,000 active. AID 504408;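 active = mean replicate activation of at least 50% with a set share of replicates each reaching 50%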;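 also: 0% = median of the neutral control wells and 100% = twice that signal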
Wnt act: Wnt/beta-catenin pathway activation. Wnt/beta-catenin reporter cell assay, activator, plate reader. 1.2% of 300,000 active. activation, % at 9.35 µM; in the data active = activation above about 30%, passing the limit was not always enough;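 also: 0% = neutral control wells and 100% = positive control wells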
* marks the source's active call; other numbers are inactive results; ? = inconclusive; . = no result shown.

SMILES | HSF1 inhib | esBAF inh | MITF act | HSF-1 act | Wnt act
CC(C)(CNC(=O)c1cccc(S(=O)(=O)N2CCCCC2)c1)N1CCOCC1 | . | 14 | . | . | 119*
C[C@H](O)C#Cc1ccc([C@H]2[C@H]3CN(C(=O)c4cccc(F)c4)CCCCN3[C@H]2CO)cc1 | . | 4 | . | . | .
COC(=O)C1=C(C)Nc2nc3ccccc3n2C1c1cc(OC)c(OC)c(OC)c1 (stereo unspecified) | 9 | . | . | 35 | 44*
C[C@@H]1CN([C@@H](C)CO)C(=O)c2cc(C#C[C@@H](C)O)cnc2O[C@H]1CN(C)C(=O)Cc1ccccn1 | . | 3 | . | . | .
CO[C@H]1CC[C@@H]2CCOc3ccc(C#N)cc3C(=O)N(C)C[C@H](OC)[C@H](C)C(=O)N(C)C[C@@H]1O2 | . | 4 | . | . | .
CC(=O)CC(=O)Nc1ccc(Cl)cn1 | -9 | . | -2 | -3 | 1
C[C@@H]1CN([C@H](C)CO)S(=O)(=O)c2ccc(C#CC3CCCC3)cc2O[C@@H]1CN(C)C(=O)C1CC1 | . | -4 | . | . | .
CO[C@H](CN(C)S(=O)(=O)c1ccc(Cl)cc1)[C@H](C)CN(Cc1ccccc1Cl)[C@H](C)CO | . | -4 | . | . | .
CC(=O)c1ccc2c(c1)C1C=CCC1C(c1ccncc1)N2 (stereo unspecified) | 1 | 54* | 34 | 11 | .
C[C@@H]1CN([C@H](C)CO)C(=O)c2cc(-c3ccc(C#N)cc3)cnc2O[C@@H]1CN(C)Cc1cccnc1 | . | -3 | . | . | .
c1ccc(Cn2c(-c3cncs3)nc3ccccc32)cc1 | 28 | 66* | 47 | 31 | .
c1ccc(COc2ccc(-c3cc4nc(NCCN5CCOCC5)ccn4n3)cc2)cc1 | . | 49* | . | . | -3
CCc1ccc(NC(=O)c2noc3c2CCC3)cc1 | 10 | 73* | . | 41 | 3
CCOC(=O)Cc1c(C)nc2c(-c3cccc(Br)c3)cnn2c1C | 5 | . | -2 | 32 | -2
N/C(=N\OC(=O)c1ccc(Cl)cc1)c1ccc(Cl)cc1 | 12 | 10 | 96* | -3 | -1
Cc1ccc(S(=O)(=O)/N=C(/NNC(=O)c2cccc(Cl)c2)c2ccccc2)cc1 | 16 | 8 | 44 | 43 | 25
COC(=O)c1sccc1NC(=O)/C=C/c1ccc(Cl)cc1 | 29 | . | 38 | 76* | 12
CCS(=O)(=O)NCC[C@H]1CC[C@@H](NS(=O)(=O)c2ccccc2C)[C@H](CO)O1 | . | 5 | . | . | .
CCOC(=O)c1c2c(n(C)c1C)C(=O)C(=O)c1ccc(Br)cc1-2 | 5 | -80 | . | 12 | .
CC(C)[C@H](C)NC(=O)N(C)C[C@@H]1OCc2ccccc2-c2ccccc2C(=O)N([C@H](C)CO)C[C@H]1C | . | 1 | . | . | .
COCCn1c(C)cc(C(=O)CSc2nnc3ccccn23)c1C | -51* | -72 | -58 | -60 | -3
CCOc1ccc(NC(=O)c2cccc3ccccc23)cc1 | 16 | 43* | . | 8 | 3
COc1ccccc1-c1ccc2n(c1=O)C[C@@H]1[C@@H](CO)[C@H](C(=O)NC3CCC3)N(C(C)=O)[C@H]21 | . | -2 | . | . | .
COc1ccc(C2=NOC(C(=O)N3CCCCCC3)C2)cc1OC (stereo unspecified) | -78* | 6 | 8 | -83 | -1
C(=C\c1nc2ccccc2[nH]1)/c1ccccc1 | 18 | -46 | . | 34 | .
SMILES | HSF1 inhib | esBAF inh | MITF act | HSF-1 act | Wnt act
O=C(c1cccc(COc2cccc3ccccc23)c1)N1CCCC1 | 2 | 74* | . | 18 | ?
Cc1ccc(S(=O)(=O)N/N=C2/CC(c3ccccc3)Oc3ccccc32)cc1[N+](=O)[O-] (stereo unspecified) | -5 | 41* | . | -5 | .
O=Cc1cnc(N2CCCCC2)s1 | -1 | . | -3 | -2 | -1
CC(NC(=O)c1ccc(C(C)(C)C)cc1)C(c1cccs1)N1CCOCC1 (stereo unspecified) | 26 | 9 | -1 | 69* | 0
C[C@H]1CN([C@@H](C)CO)C(=O)c2cc(C#Cc3ccccc3)cnc2O[C@@H]1CN(C)C(=O)c1ccccn1 | . | -2 | . | . | .
O=S(=O)(c1ccc(F)cc1)N1CCCCN2[C@@H](CO)[C@H](c3ccc(C#CC4CC4)cc3)[C@@H]2C1 | . | 1 | . | . | .
COCC#Cc1ccc2c(c1)O[C@H](CN(C)Cc1ccccn1)[C@H](C)CN([C@@H](C)CO)S2(=O)=O | . | -2 | . | . | .
OC12CCCCC1C(c1ccc3c(c1)OCO3)N(Cc1ccccc1F)CC2 (stereo unspecified) | 28 | -3 | 3 | 57* | 6
CC(=O)N(C)c1ccc(NCc2cc(=O)oc3cc(C)c(O)cc23)cc1 | -7 | 80* | -21 | -3 | 1
Clc1ccc(C2=NOC(c3nnc(-c4ccccc4)o3)C2)cc1 (stereo unspecified) | -8 | 1 | 3 | -17 | -1
Cc1cc(/C=C2/NC(=O)N(c3ccccc3)C2=O)c(C)n1-c1cccnc1 | -11 | 71* | 50 | -4 | 37*
COc1ccc(CCNCc2ccccc2N2CCCC2)cc1 | -2 | -14 | 5 | -7 | 1
C/C=C/c1cnc2c(c1)C(=O)N([C@H](C)CO)C[C@H](C)[C@H](CN(C)S(=O)(=O)c1ccccc1)O2 | . | -6 | . | . | .
CC(C)(C)[S@](=O)N1Cc2cc(C(=O)NCc3ccccc3F)nc(-c3cccc(-c4ccncc4)c3)c2[C@@H]1CCO | . | 7 | . | . | .
CCN(CC)c1ccc(NC(=O)c2ccc(Br)o2)cc1 | 30 | 43* | 97* | 50 | 70*
Cc1cc2sc3nc(=O)n(-c4ccccc4)c(=O)n3c2cc1C | 29 | . | . | 46 | 71*
c1ccc2c(c1)oc1c(Nc3ccc4c(c3)OCO4)ncnc12 | 25 | 44* | 42 | 49 | 33*
CC(=O)NC[C@@H]1[C@H](c2ccccc2)[C@@H](CO)N1C(=O)Cc1cccnc1 | . | 1 | . | . | .
COc1ccc2oc(=N)c(C(=O)Nc3ccccc3)cc2c1 | . | 28 | 25 | . | .
O=c1c2ccccc2nnn1CSc1ccccc1 | 44 | . | 54 | 86* | .
Cc1ccc(S(=O)(=O)N[C@H]2CC[C@@H](CCNC(=O)Nc3ccc(Cl)cc3)O[C@H]2CO)cc1 | . | 45* | . | . | .
Cc1ccc(S(=O)(=O)NCc2cn3c(C)csc3n2)cc1 | . | 3 | 16 | . | .
CCCC#Cc1cnc2c(c1)C(=O)N([C@H](C)CO)C[C@H](C)[C@@H](CN(C)C(=O)Nc1cccc(F)c1)O2 | . | 9 | . | . | .
O=C(COC(=O)c1ccccc1SCC(=O)NC1CCS(=O)(=O)C1)NC1CCS(=O)(=O)C1 (stereo unspecified) | 2 | . | -6 | 6 | .
Cc1ccc(-c2nnc(SCC(C)C)n2C)cc1 | 8 | 55* | 28 | 27 | 61*
SMILES | HSF1 inhib | esBAF inh | MITF act | HSF-1 act | Wnt act
O=C(Nc1ccc(NC(=O)c2cccs2)c(Cl)c1)c1cccs1 | 30 | . | 52 | 69* | 17
O=C(Nc1ccc(Cl)cc1)N1C[C@@H]2[C@H](c3ccccc31)[C@H](CO)N2CC1CCCC1 | . | 17 | . | . | .
C[C@H]1CCCCO[C@H](CN(C)C(=O)CCCN(C)C)[C@@H](C)CN([C@@H](C)CO)C(=O)c2cc(NS(C)(=O)=O)ccc2O1 | . | -1 | . | . | .
O=C(NCCc1ccccc1)c1ccc(NC(=O)C2CC2)cc1 | . | 45* | 59 | . | 10
O=C(Nc1ccon1)c1ccc(N2CCCCC2)c([N+](=O)[O-])c1 | 8 | . | 91* | 43 | 29
Cc1noc(C)c1S(=O)(=O)Nc1cccc2c1O[C@@H](CN(C)S(=O)(=O)c1cn(C)cn1)[C@@H](C)CN([C@@H](C)CO)C2=O | . | -1 | . | . | .
